# From publication PMC5540273 (PLoS ONE, 2017)
# Like-named read-outs stand apart in the source and are kept apart here.
# Legend:
# KIT-autoinhibited = settings: concentration: 1 μM, replicates: in singlicate; n = 1
# KIT = settings: concentration: 1 μM, replicates: in singlicate; n = 1
# LATS1 = settings: concentration: 1 μM, replicates: in singlicate; n = 1
# LATS2 = settings: concentration: 1 μM, replicates: in singlicate; n = 1
# LCK = settings: concentration: 1 μM, replicates: in singlicate; n = 1
# LIMK1 = settings: concentration: 1 μM, replicates: in singlicate; n = 1
# LIMK2 = settings: concentration: 1 μM, replicates: in singlicate; n = 1
# LKB1 = test system: T1, LKB1; settings: concentration: 1 μM, replicates: in singlicate; n = 1
# T1 construct: gene STK11
# LOK = test system: T2, LOK; settings: concentration: 1 μM, replicates: in singlicate; n = 1
# T2 construct: gene STK10
# LRRK2 = settings: concentration: 1 μM, replicates: in singlicate; n = 1
# LTK = settings: n = 1
# LYN = settings: concentration: 1 μM, replicates: in singlicate; n = 1
# LZK = test system: T3, LZK; settings: concentration: 1 μM, replicates: in singlicate; n = 1
# T3 construct: gene MAP3K13
# MAK = settings: concentration: 1 μM, replicates: in singlicate; n = 1
# MAP3K15 = settings: concentration: 1 μM, replicates: in singlicate; n = 1
# MAP3K1 = settings: concentration: 1 μM, replicates: in singlicate; n = 1
# MAP3K2 = settings: concentration: 1 μM, replicates: in singlicate; n = 1
# MAP3K3 = settings: concentration: 1 μM, replicates: in singlicate; n = 1
# MAP3K4 = settings: concentration: 1 μM, replicates: in singlicate; n = 1
# MAP4K2 = settings: concentration: 1 μM, replicates: in singlicate; n = 1
# [1] = concentration: 1 μM, replicates: in singlicate
# 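Also: KINOMEscan kinase panel screen.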
smiles,measurement,setting,value
CCc1ccnc(/C=C/c2n[nH]c3cc(Sc4ccccc4C(=O)NC)ccc23)c1,%Inh,KIT-autoinhibited,96.9%
same,%Inh,KIT,100%
same,%Inh,LATS1,9%
same,%Inh,LATS2,0%
same,%Inh,LCK,5%
same,%Inh,LIMK1,0%
same,%Inh,LIMK2,0%
same,%Inh,LKB1,0%
same,%Inh,LOK,23%
same,%Inh,LRRK2,23%
same,%Inh,LTK; [1],6%
same,%Inh,LYN,23%
same,%Inh,LZK,17%
same,%Inh,MAK,20%
same,%Inh,MAP3K15,0%
same,%Inh,MAP3K1,12%
same,%Inh,MAP3K2,17%
same,%Inh,MAP3K3,6%
same,%Inh,MAP3K4,4%
same,%Inh,MAP4K2,9%
Fc1ccc(-c2nn3c(OCC(F)(F)F)cccc3c2-c2ccncc2)cc1 [GW514784],%Inh,KIT-autoinhibited,0%
same,%Inh,KIT,24%
same,%Inh,LATS1,41%
same,%Inh,LATS2,0%
same,%Inh,LCK,7%
same,%Inh,LIMK1,0%
same,%Inh,LIMK2,0%
same,%Inh,LKB1,9%
same,%Inh,LOK,0%
same,%Inh,LRRK2,19%
same,%Inh,LTK; [1],0%
same,%Inh,LYN,0%
same,%Inh,LZK,37%
same,%Inh,MAK,31%
same,%Inh,MAP3K15,0%
same,%Inh,MAP3K1,0%
same,%Inh,MAP3K2,0%
same,%Inh,MAP3K3,0%
same,%Inh,MAP3K4,0%
same,%Inh,MAP4K2,0%
O=C(Nc1cccc(-c2nn3ncccc3c2-c2ccnc(Nc3cccc(C(F)(F)F)c3)n2)c1)c1c(F)cccc1F [GSK299495],%Inh,KIT-autoinhibited,0%
same,%Inh,KIT,98.7%
same,%Inh,LATS1,13%
same,%Inh,LATS2,6%
same,%Inh,LCK,98.2%
same,%Inh,LIMK1,9%
same,%Inh,LIMK2,0%
same,%Inh,LKB1,0%
same,%Inh,LOK,96.6%
same,%Inh,LRRK2,0%
same,%Inh,LTK; [1],3%
same,%Inh,LYN,87%
same,%Inh,LZK,12%
same,%Inh,MAK,0%
same,%Inh,MAP3K15,0%
same,%Inh,MAP3K1,15%
same,%Inh,MAP3K2,24%
same,%Inh,MAP3K3,0%
same,%Inh,MAP3K4,33%
same,%Inh,MAP4K2,0%
COc1ccc(Nc2nccc(N3CCC(NC(=O)Nc4cccc(C(C)=O)c4)C3)n2)cc1 (stereo not shown) [GSK1379731],%Inh,KIT-autoinhibited,0%
same,%Inh,KIT,49%
same,%Inh,LATS1,0%
same,%Inh,LATS2,0%
same,%Inh,LCK,0%
same,%Inh,LIMK1,1%
same,%Inh,LIMK2,0%
same,%Inh,LKB1,5%
same,%Inh,LOK,0%
same,%Inh,LRRK2,2%
same,%Inh,LTK; [1],0%
same,%Inh,LYN,0%
same,%Inh,LZK,0%
same,%Inh,MAK,29%
same,%Inh,MAP3K15,0%
same,%Inh,MAP3K1,14%
same,%Inh,MAP3K2,4%
same,%Inh,MAP3K3,0%
same,%Inh,MAP3K4,19%
same,%Inh,MAP4K2,0%
O=c1cc(N2CCOCC2)nc2n(Cc3cccc(Cl)c3Cl)c(C3CC3)nn12 [GSK2358994],%Inh,KIT-autoinhibited,15%
same,%Inh,KIT,0%
same,%Inh,LATS1,0%
same,%Inh,LATS2,27%
same,%Inh,LCK,23%
same,%Inh,LIMK1,9%
same,%Inh,LIMK2,8%
same,%Inh,LKB1,15%
same,%Inh,LOK,0%
same,%Inh,LRRK2,0%
same,%Inh,LTK; 1 µM,0%
same,%Inh,LYN,0%
same,%Inh,LZK,0%
same,%Inh,MAK,0%
same,%Inh,MAP3K15,0%
same,%Inh,MAP3K1,14%
same,%Inh,MAP3K2,0%
same,%Inh,MAP3K3,0%
same,%Inh,MAP3K4,19%
same,%Inh,MAP4K2,11%
N#Cc1c(N2CCOCC2)sc(-c2ccn[nH]2)c1-c1ccc(Cl)cc1,%Inh,KIT-autoinhibited,1%
same,%Inh,KIT,25%
same,%Inh,LATS1,22%
same,%Inh,LATS2,15%
same,%Inh,LCK,13%
same,%Inh,LIMK1,6%
same,%Inh,LIMK2,0%
same,%Inh,LKB1,25%
same,%Inh,LOK,5%
same,%Inh,LRRK2,0%
same,%Inh,LTK; [1],17%
same,%Inh,LYN,0%
same,%Inh,LZK,20%
same,%Inh,MAK,12%
same,%Inh,MAP3K15,45%
same,%Inh,MAP3K1,5%
same,%Inh,MAP3K2,0%
same,%Inh,MAP3K3,30%
same,%Inh,MAP3K4,2%
same,%Inh,MAP4K2,0%
CC(=O)Nc1ccc(COc2ccc(Nc3ccnc4cc(-c5ccccn5)ccc34)cc2)cc1.Cl [GW440148],%Inh,KIT-autoinhibited,72%
same,%Inh,KIT,100%
same,%Inh,LATS1,0%
same,%Inh,LATS2,0%
same,%Inh,LCK,31%
same,%Inh,LIMK1,0%
same,%Inh,LIMK2,0%
same,%Inh,LKB1,20%
same,%Inh,LOK,7%
same,%Inh,LRRK2,0%
same,%Inh,LTK; [1],7%
same,%Inh,LYN,1%
same,%Inh,LZK,3%
same,%Inh,MAK,43%
same,%Inh,MAP3K15,2%
same,%Inh,MAP3K1,11%
same,%Inh,MAP3K2,0%
same,%Inh,MAP3K3,0%
same,%Inh,MAP3K4,0%
same,%Inh,MAP4K2,0%
Fc1ccc(-c2ncn(CCCN3CCOCC3)c2-c2cccnc2)cc1 [SB-211743],%Inh,KIT-autoinhibited,18%
same,%Inh,KIT,2%
same,%Inh,LATS1,9%
same,%Inh,LATS2,0%
same,%Inh,LCK,20%
same,%Inh,LIMK1,9%
same,%Inh,LIMK2,0%
same,%Inh,LKB1,46%
same,%Inh,LOK,14%
same,%Inh,LRRK2,0%
same,%Inh,LTK; [1],18%
same,%Inh,LYN,0%
same,%Inh,LZK,0%
same,%Inh,MAK,15%
same,%Inh,MAP3K15,0%
same,%Inh,MAP3K1,7%
same,%Inh,MAP3K2,28%
same,%Inh,MAP3K3,0%
same,%Inh,MAP3K4,0%
same,%Inh,MAP4K2,0%
CN(C1=C(c2ccccc2)C(=O)NC1=O)c1ccccc1 [SB-334860],%Inh,KIT-autoinhibited,0%
same,%Inh,KIT,16%
same,%Inh,LATS1,0%
same,%Inh,LATS2,14%
same,%Inh,LCK,20%
same,%Inh,LIMK1,15%
same,%Inh,LIMK2,20%
same,%Inh,LKB1,5%
same,%Inh,LOK,1%
same,%Inh,LRRK2,0%
same,%Inh,LTK; [1],6%
same,%Inh,LYN,0%
same,%Inh,LZK,0%
same,%Inh,MAK,20%
same,%Inh,MAP3K15,0%
same,%Inh,MAP3K1,9%
same,%Inh,MAP3K2,2%
same,%Inh,MAP3K3,0%
same,%Inh,MAP3K4,10%
same,%Inh,MAP4K2,0%
Cc1cccc(-c2nc(-c3ccc(S(C)(=O)=O)cc3)sc2-c2ccncc2)c1,%Inh,KIT-autoinhibited,7%
same,%Inh,KIT,18%
same,%Inh,LATS1,36%
same,%Inh,LATS2,50%
same,%Inh,LCK,23%
same,%Inh,LIMK1,0%
same,%Inh,LIMK2,1%
same,%Inh,LKB1,0%
same,%Inh,LOK,0%
same,%Inh,LRRK2,2%
same,%Inh,LTK; [1],0%
same,%Inh,LYN,14%
same,%Inh,LZK,8%
same,%Inh,MAK,17%
same,%Inh,MAP3K15,9%
same,%Inh,MAP3K1,12%
same,%Inh,MAP3K2,10%
same,%Inh,MAP3K3,9%
same,%Inh,MAP3K4,0%
same,%Inh,MAP4K2,0%
COc1ccc(S(=O)(=O)NC2CCN(c3cc(C)nc(Nc4cccc(C#N)c4)n3)CC2)cc1.O=C(O)C(F)(F)F [GSK1653539],%Inh,KIT-autoinhibited,0%
same,%Inh,KIT,8%
same,%Inh,LATS1,0%
same,%Inh,LATS2,25%
same,%Inh,LCK,8%
same,%Inh,LIMK1,0%
same,%Inh,LIMK2,7%
same,%Inh,LKB1,7%
same,%Inh,LOK,0%
same,%Inh,LRRK2,0%
same,%Inh,LTK; [1],0%
same,%Inh,LYN,0%
same,%Inh,LZK,26%
same,%Inh,MAK,19%
same,%Inh,MAP3K15,0%
same,%Inh,MAP3K1,3%
same,%Inh,MAP3K2,0%
same,%Inh,MAP3K3,0%
same,%Inh,MAP3K4,24%
same,%Inh,MAP4K2,0%
